Laboratory results: PubChem BioAssay AID2599 (Sanford-Burnham Center for Chemical Genomics, 2010)
Screen size: about 330,000 compounds; about 5,800 (1.8%) were called active. Many of the other results were omitted from the sample, so actives are more common in it than they were. A number with no mark means an inactive call.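 How the source made its calls: active means inhibition above about 50% at the single tested dose (limit read from the data); inactive means the rest.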

target: Sentrin-specific protease 6 (Homo sapiens) (UniProt Q9GZR1); assay: SENP6 protease inhibitors, primary screen, biochemical, luminescence, uHTS (AID 2599); conditions: Recombinant SENP6 catalytic domain, aminoluciferin luminescence; at 10 µM; stronger effect = higher value;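 further: plate controls were DMSO wells with enzyme for no effect and DMSO wells lacking enzyme for full effect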
Sequence (Q9GZR1 628-1112 limits assumed): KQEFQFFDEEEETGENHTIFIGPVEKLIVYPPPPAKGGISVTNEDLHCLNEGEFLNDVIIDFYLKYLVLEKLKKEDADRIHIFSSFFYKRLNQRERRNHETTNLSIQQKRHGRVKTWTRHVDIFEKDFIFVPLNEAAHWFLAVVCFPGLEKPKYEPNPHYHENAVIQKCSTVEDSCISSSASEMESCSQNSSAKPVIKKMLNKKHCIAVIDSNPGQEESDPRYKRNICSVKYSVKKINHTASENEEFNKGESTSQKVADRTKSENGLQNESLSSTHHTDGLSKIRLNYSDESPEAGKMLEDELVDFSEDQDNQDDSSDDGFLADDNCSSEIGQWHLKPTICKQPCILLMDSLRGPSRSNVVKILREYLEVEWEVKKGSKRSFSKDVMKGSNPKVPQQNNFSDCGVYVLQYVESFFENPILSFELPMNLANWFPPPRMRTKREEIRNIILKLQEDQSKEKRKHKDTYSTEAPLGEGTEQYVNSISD

Compound | inhibition
COc1ccc(N2CCN(CCCNC(=O)C3CCN(S(=O)(=O)N4CCOCC4)CC3)CC2)cc1 | 8.09%
COc1ccc(Cl)cc1NS(=O)(=O)c1cccc(C(=O)NC2CCC(O)CC2)c1 (configuration not stated) | 3.9%
O=C(COC(=O)Cn1[nH]c(=O)c2ccccc2c1=O)Nc1ncc(Cl)cc1Cl | -4.87%
COc1ccccc1OCc1nc2ccccc2s1 | 94.1% (active)
Cc1ccc(S(=O)(=O)N(C)CC(=O)OCC(=O)N2CC(=O)Nc3ccccc32)cc1 | -8.14%
O=C(Nc1ccc(NC(=O)c2cccs2)cn1)c1ccco1 | 22%
O=C(Nc1nnc(S(=O)(=O)N2CCCCCC2)s1)c1cccc(Br)c1 | 75.4% (active)
CCc1ccc(CN(C)C(=O)C2CCC(=O)N(Cc3cccc(OC)c3)C2)nc1 (configuration not stated) | -7.64%
CCOC(=O)N1CCC(NC(=O)c2cnn3ccccc23)CC1 | 3.17%
CNC(=O)C1CC(=O)N(c2ccc(OCC(=O)Nc3ccccc3C)cc2)C1 (configuration not stated) | -8.41%
CC1=CC(=C(C#N)c2nc3ccccc3s2)C=C(C)N1c1ccc(F)cc1F | 63.9% (active)
CC(C)c1ccc(C(=O)OC2CCOC2=O)cc1 (configuration not stated) | -5.48%
Cc1cc(C)nc(-n2nc(C)cc2NC(=O)c2ccc(F)cc2F)n1 | 6.48%
Oc1ccccc1-c1cc(-c2ccc(Cl)cc2)n[nH]1 | 89.2% (active)
CN1C(=O)c2cccc3c(N)ccc(c23)C1=O | -16.2%
COc1ccc(N(CC(=O)NCc2ccc(F)cc2)C(=O)CCC(=O)Nc2nccs2)cc1 | -20.2%
Nc1c(N(CCCO)C(=O)C2CCCC2)c(=O)[nH]c(=O)n1Cc1ccccc1 | -9.42%
COc1cc(/C=C(\C#N)c2nc3c(s2)CC(C)CC3)ccc1O (configuration not stated) | 8.39%
Cc1cnc(NC(=O)c2ccccn2)s1 | 88.5% (active)
Cc1ccc(C(=O)N/N=C\c2cc(Br)c(Br)o2)cn1 | 66% (active)
N/C(=N\OC(=O)c1ccc2c(c1)OCO2)c1ccc(Br)cc1 | 46%
C=CCOc1ccc(/C=N/NC(=O)C(C)Sc2ccccn2)cc1OCC (configuration not stated) | -0.571%
CCCCC(O)(CCCC)C(=O)NN(C(=O)CCl)c1ccccc1 | -17.7%
CC/C(=N\NC(=O)c1ccccc1Cl)c1ccc(Br)s1 | 3.9%
COCCn1nnnc1C(c1cc2ccc(OC)cc2[nH]c1=O)N1CCc2ccccc2C1 (configuration not stated) | 72.7% (active)

Compound | inhibition
COC(=O)[C@]1(Cc2ccccc2)N[C@H](CN(C)S(=O)(=O)c2ccc(OC(F)(F)F)cc2)[C@@H]2C(=O)N(C)C(=O)[C@@H]21 | 17%
Cc1ccc(OCc2nc3ccccc3n2C)cc1 | 65.3% (active)
O=C(NCCN1CCCC(O)C1)c1cc(COc2c(F)cccc2F)on1 (configuration not stated) | 4.9%
Cn1ncc2c(NNC(=O)Cc3cccc4ccccc34)ncnc21 | -8.95%
Cn1c2ccccc2c2cc(/C=C(\NC(=O)c3ccccc3)C(=O)NCC(=O)O)ccc21 | -6.28%
COc1ccc(CN(C)C(=O)Cc2ccsc2)c(OC)c1OC | -22.6%
COC(=O)c1cccc(C(=O)N2CCC(CCC(=O)NCc3ccc(F)cc3)CC2)c1 | 2.77%
Cc1ccnc(NC(=O)c2ccoc2C)c1 | 88.3% (active)
Cc1noc(C)c1COc1ccc2ccc(=O)oc2c1 | -9.61%
COc1cccc(C(=O)Nc2nnc(S(=O)(=O)N(C)c3ccccc3)s2)c1 | 12.8%
C=CCN(CC=C)C(=O)COC(=O)c1n[nH]c2ccccc12 | -20.6%
CCN(CC)CCOCCOc1ccc(Cl)c2ccccc12 | -6.66%
Cc1ccsc1C(=O)N/N=C/c1ccc([N+](=O)[O-])cc1 | 82.9% (active)
c1ccc(Nc2nc(-c3ccncc3)cs2)nc1 | 88.8% (active)
O=C(OCC(=O)N1CCN(c2ccccc2)CC1)c1ccc([N+](=O)[O-])s1 | 49.4%
Cc1ccc(N(C(=O)Cc2cccs2)C2C=CS(=O)(=O)C2)cc1Cl (configuration not stated) | -12.7%
Oc1ccc(Br)cc1/C=N/Nc1ccccn1 | 14.9%
COc1ccc(OC)c(C(=O)c2ccc(Cl)cc2)c1 | 6.03%
Cc1ccc(-n2nc3ccc(NC(=O)/C=C/c4ccco4)cc3n2)cc1C | 10.8%
COc1cccc(CNn2cn[nH]c2=S)c1OCc1ccccc1 | -3.63%
Cc1nnc(NC(=O)/C=C/c2ccco2)s1 | -18.6%
CCOc1ccc(CN2CCN(CCCc3ccccc3)C(CCO)C2)cc1 (configuration not stated) | 9.84%
CC(C)(C)CC(C)(C)NCC(O)COCCOc1ccc(Br)cc1 (configuration not stated) | 9.07%
CN(C)c1ccc(NC(=O)CN2C3CCCC2CC(NC(=O)c2ccccc2)C3)cc1 (configuration not stated) | -8.69%
COc1ccc(Nc2nc(-c3ccccc3)cs2)cc1 | 88.5% (active)

Compound | inhibition
CC(C)(C)c1cc(C(=O)N/N=C/c2ccc([N+](=O)[O-])s2)n[nH]1 | 35.9%
CN(C)c1cc(-c2ccc(F)cc2)oc(=O)c1Cl | -8.53%
Cc1cc(C)cc(NC(=O)N(C)Cc2ccccc2)c1 | -7.22%
C/C(=N\Nc1ncc(Cl)cc1Cl)c1cccs1 | 6.67%
O=C(c1ccc(F)cc1)n1cc(C(=S)N2CCOCC2)c2ccccc21 | 5.26%
O=C(O)c1ccccc1C(=O)Nc1nc(-c2ccccc2)cs1 | -12.1%
COc1ccc(C(=O)NC(=S)Nc2ccc(Cl)cn2)cc1OC | -0.015%
COc1ccc(NC(=O)C2CCCN(S(=O)(=O)c3cccc4cccnc34)C2)cc1 (configuration not stated) | -2.53%
CC[N+](C)(CC)CCC[n+]1c(-c2ccccc2)c2cc(N)ccc2c2ccc(N)cc21 | 89.2% (active)
COc1ccccc1CC(=O)Nc1ccc(F)cc1F | -5.72%
Cc1cccc(Nc2nc(-c3ccccc3)cs2)n1 | 93.1% (active)
Cn1nnnc1SCC(=O)Nc1cccc(S(=O)(=O)N2CCCCC2)c1 | -12.9%
CCN1CC=C2C(C#N)=C(N)C(C#N)(C#N)[C@H](c3ccoc3)[C@H]2C1 | 72.9% (active)
O=c1c(-c2cccc(Cl)c2)c[nH]n1-c1ccccc1 | 50.4% (active)
O=C(Nc1ccc(Cl)cc1)Nc1ccc(C(=O)N2CCOCC2)cc1 | -8.3%
Cc1ccc(S(=O)(=O)/N=C(\CN2CCOCC2)N2CCOCC2)cc1 | 12.4%
Cc1ccnc(Nc2nc3ccccc3s2)n1 | 78.6% (active)
CCOc1cc(/C=N/NC(=O)c2cc(-c3ccccc3)nc3ccccc23)ccc1O | 19.5%
COc1ccc(C(CNC(=O)c2cc3c(s2)CCCC3)N2CCOCC2)cc1 (configuration not stated) | 3.85%
c1ccc(-n2nc3ccccc3n2)cc1 | -28.4%
O=S(=O)(NC1CCCCC1)c1ccc(F)c2ccccc12 | -13.8%
COc1ccc(C(=O)OCC(=O)c2cc(C)n(CC3CCCO3)c2C)cc1[N+](=O)[O-] (configuration not stated) | -1.02%
C#CCOCCOCCOCCNc1nc(N2CCN(C(=O)C([C@@H](C)CC)n3cc(C(N)COC(=O)C(F)(F)F)nn3)CC2)nc(N2CCN(C(=O)[C@H](CCCCN)n3cc(C(N)CC(C)C)nn3)CC2)n1 (some centres not stated) | -9.82%
CC(OC(=O)c1cc2ccccc2[nH]1)C(=O)N(C)c1ccccc1 (configuration not stated) | -10.7%
COc1ccc(S(=O)(=O)N2CCC(C(=O)NCCC(=O)NCc3cccc(OC)c3)CC2)cc1 | 0.176%

Compound | inhibition
CCNC(=S)N1CCN(S(=O)(=O)c2ccc(Cl)s2)CC1 | -2.28%
O=C(COC(=O)c1ccccn1)NNC(=O)c1ccc([N+](=O)[O-])cc1 | -1.82%
C/C(=C\C(=O)c1ccccc1)Nc1cccc(O)c1 | 57.9% (active)
O=C(Nc1nc2ccccc2s1)c1ccc2c(c1)OCO2 | 94.8% (active)
CCCC(=O)N(CCN1CCOCC1)c1nc2ccc(OCC)cc2s1 | -4.24%
Cc1cccc(C(=O)Nc2ccc(C(=O)N/N=C/c3cccc(C)n3)cc2)c1 | -5%
O=c1[nH]n(-c2ccc([N+](=O)[O-])cc2)c(=O)c2ccccc12 | -18.2%
O=C(COc1ccc(NC(=O)c2ccccc2[N+](=O)[O-])cc1)c1ccc(F)cc1 | -17.5%
O=C(OCc1ccc(-c2ccccc2)cc1)c1cccc(O)c1 | 2.41%
COc1ccc2c(C)cc(SCC(=O)NCC3CCCO3)nc2c1 (configuration not stated) | 2.3%
Brc1ccccc1C1N=C(c2ccccc2)NO1 (configuration not stated) | 38.9%
Cc1ccccc1NC(=O)C1CCN(C(=O)NC2CCCCC2)CC1 | -18.9%
CC1CN(S(=O)(=O)c2cccc(C(F)(F)F)c2)CN1C(=O)N1CCOCC1 (configuration not stated) | -20.3%
O=C(Nc1ccc(C(=O)O)c(O)c1)c1ccccc1 | 83.4% (active)
Cc1ccnc2nc(C(=O)Nc3nnc(-c4ccccc4)o3)nn12 | 7.14%
CCOc1cc(/C=N/n2cnnc2)c(Br)cc1O | 12.6%
COc1ccccc1/C=N/Nc1nc(C)c(C(C)=O)s1 | -28%
CCc1ccc(N(C(=O)c2csnn2)C(C(=O)NC2CCCCC2)c2cccnc2)cc1 (configuration not stated) | -39%
COc1ccc(Cl)cc1NS(=O)(=O)c1cccc(C(=O)NCC2CCCO2)c1 (configuration not stated) | -6.29%
COc1cc(/C=C/C(=O)OCC(=O)N2CCOCC2)ccc1OCC#N | 2.81%
Cc1cnc(CN(C)C(=O)C2CCC(=O)N(CCc3cccc(F)c3)C2)[nH]1 (configuration not stated) | 13.7%
Cc1c(C(=O)Nc2ccccc2)sc2nc3n(c(=O)c12)CCCCC3 | -15.7%
